# Among all 320,000 compounds or so, about 2,100 (0.66%) were called active. Roughly 53% stayed inconclusive and do not appear here. Calls follow the shape of the dose curve; as a rule, active = well fitted inhibition curve with a large enough effect in the signal ratio, with a control signal flat (not every such curve was filed as active); inconclusive = small, poorly fitted or top-dose-only effect, or effect the other way, or a change in a side signal; inactive = flat fitted curve, though single readings scatter; the % refers to the signal ratio. This excerpt belongs to a sample that is enriched for actives.
# Test: qHTS Assay for Lipid Storage Modulators in Drosophila S3 Cells;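 as to cell number change: cells counted by Cell Tracker Red CMTPX staining in the red channel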; as to lipid storage change, negative = inhibition: % is scaled to controls: 0 for no effect and ±100 for the full control effect
# Details: BODIPY lipid droplet fluorescence, 18-24 h, cells fed with added oleic acid; cell number change: measured here: cell count max response; series mostly up to 46.1 µM; lipid storage change, negative = inhibition: at the top concentration
# In short: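 Drosophila S3 cells got compounds at several concentrations plus oleic acid (400 uM solution). Laser-scanning cytometry with 488 nm excitation read lipid droplets at 500-530 nm and cells at 575-640 nm. Percent activity was relative to 20 uM Triacsin C.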
# Potency is read from the fitted curve at half-maximal effect.
SMILES,"lipid storage change, negative = inhibition",cell number change,Potency,outcome
CCOCC(=O)N1CCCC(C(=O)OCC)C1 (stereo unspecified),–,-14.8%,18.4 µM (active),–
O=C(CCN1C(=O)/C(=C\c2cccs2)SC1=S)Nc1nccs1,-1.66% (inactive),-0.135%,–,–
COC(=O)CCC(=O)Nc1ccc(Br)cc1,-11.3% (inactive),-3.41%,–,–
C=CCn1cccc(C(=O)Nc2ccc(Cl)cc2)c1=O,8.12% (inactive),6.52%,–,–
CCN(CC)S(=O)(=O)c1ccc(N2CCOCC2)c(NS(=O)(=O)c2ccc(OC)cc2)c1,–,-20.4%,20.6 µM (active),–
C=CCn1cccc(C(=O)Nc2ccc(C)cc2)c1=O,15.4% (inactive),10.2%,–,–
COC(=O)c1ccc(COC(=O)c2cnccn2)cc1,-2.39% (inactive),9.29%,–,–
Cc1ccccc1N(CC(=O)NC1CCCC1)C(=O)c1csnn1,0.767% (inactive),-1.91%,–,–
Cc1nc2ccccc2c(N)c1C(=O)/C=C/c1ccccc1,–,-20.1%,14.6 µM (active),–
COc1ccc(-c2csc3ncnc(N4CCN(S(=O)(=O)c5ccc(Cl)s5)CC4)c23)cc1,18.9% (inactive),–,–,–
COCCCNC(=O)Cc1c(C)c2cc3c(cc2oc1=O)OC(C)(C)CC3,-14.7% (inactive),-2.78%,–,–
CCN(CC)S(=O)(=O)c1c(OC)cc(C)c(Cl)c1C,–,8.74%,–,inactive
CN1CCN(NC(=S)Nc2ccccc2)CC1,-1.16% (inactive),5.3%,–,–
COc1cn(-c2ccccc2)nc1C(=O)OCC(=O)Nc1ccc(C)c(C)c1,8.1% (inactive),-22.3%,–,–
O=C(CN1C(=O)C2C3CCC(C3)C2C1=O)OCC(=O)c1cccc([N+](=O)[O-])c1 (stereo unspecified),4.51% (inactive),2.72%,–,–
CCC(=O)Nc1ccc(S(=O)(=O)c2ccc(NC(=O)CC)cc2)cc1,–,0.0647%,10.3 µM (active),–
CCOc1ccc(NC(=O)Nc2cccc(C(=O)O)c2)cc1,5.5% (inactive),14.2%,–,–
CC1(C)O[C@H]2CC(=O)OC[C@@]23C1CC(=O)[C@]1(C)C3CC[C@@]2(C)[C@H](c3ccoc3)OC(=O)[C@H]3O[C@]321 (stereo partly specified),19% (inactive),–,–,–
N=c1oc2c3c4c(cc2cc1C(=O)Nc1ccccc1)CCCN4CCC3,–,5.35%,5.8 µM (active),–
CCOc1cccc(OCCCCN2CCCCC2)c1,10.3% (inactive),-2.06%,–,–
COc1ccc(/C=C2/SC(=O)N(CCNC(=O)C3CCCN3C(=O)c3cccs3)C2=O)cc1 (stereo unspecified),–,-3.84%,20.6 µM (active),–
Cc1ccc(C(C(=O)NCc2ccc(F)cc2)N(Cc2ccco2)C(=O)c2snc(C(N)=O)c2N)o1 (stereo unspecified),–,-23%,13 µM (active),–
CC(C)N(Cc1ccccc1)C(=O)COc1ccccc1,12.5% (inactive),2.07%,–,–
COc1ccc(/C=C/C(=O)c2ccc(Cl)cc2)c(OC)c1,-3.9% (inactive),-5.6%,–,–
CCOC(=O)C1(CCOC)CCN(Cc2ccc(C3CCCCO3)s2)CC1 (stereo unspecified),-17.6% (inactive),-8.03%,–,–
O=C(NCCC1CCCCN1S(=O)(=O)c1ccc(F)cc1)C(=O)NC1CC1 (stereo unspecified),12.8% (inactive),–,–,–

SMILES,"lipid storage change, negative = inhibition",cell number change,Potency,outcome
CCCN(CCC)Cc1c(C(=O)N/N=C/c2c[nH]c3ccccc23)nnn1-c1nonc1N,–,9.46%,–,inactive
COc1ccc(CCNC(=O)COC(=O)c2cnc(C)cn2)cc1OC,1.54% (inactive),5.11%,–,–
Cc1cc(N/N=C/c2ccc(O)cc2O)nc(N2CCOCC2)n1,-0.596% (inactive),-4.63%,–,–
O=C(c1ccccc1)N1CN2CN(C(=O)c3ccccc3)CC([N+](=O)[O-])(C2)C1,9.02% (inactive),6.5%,–,–
CCOc1ccc(/C=N/n2nnnc2N)cc1O,-6.33% (inactive),23.4%,–,–
Nc1ccc(-n2nnnc2CN2CCOCC2)cc1,–,0.0095%,–,inactive
O=C(Nc1ccc(C(=O)N2CCCCC2)cc1)Nc1cccc(Cl)c1,–,–,13 µM (active),–
CCCNC(=O)Nc1cccc(NC(C)=O)c1,-8.89% (inactive),-9.94%,–,–
COc1ccc(C(=O)CN2CCN(c3ccc(Cl)cc3)CC2)cc1OC,-17.5% (inactive),16.9%,–,–
COc1ccc([N+](=O)[O-])cc1NC(=O)CSCc1ccccc1,2.02% (inactive),-5.97%,–,–
Cc1cc2occ(CC(=O)NCc3cccs3)c2cc1C(C)C,–,-2.8%,1.46 µM (active),–
O=C(CSc1ccccc1)Nc1cccc(S(=O)(=O)N2CCOCC2)c1,-7.81% (inactive),-14.2%,–,–
O=C(CN1C(=O)c2ccccc2S1(=O)=O)Nc1ccccc1C(=O)NCc1ccco1,13.6% (inactive),-1.22%,–,–
O=c1c2cnn(-c3ccccc3)c2ncn1Cc1ccco1,–,1.65%,32.6 µM (active),–
CCCNC(=O)C(Cc1ccccc1)NS(=O)(=O)c1ccc2c(c1)CCC(=O)N2 (stereo unspecified),8.28% (inactive),–,–,–
COc1ccc(S(=O)(=O)N2CCc3ccccc3C2)cc1,-6.8% (inactive),4.92%,–,–
O=C(Nc1cnccn1)Nc1cccc(Cl)c1Cl,-1.85% (inactive),-0.957%,–,–
Cc1cc(C(=O)CSc2nn3c(=O)c(C(C)(C)C)nnc3s2)c(C)n1C1CC1,–,–,–,inactive
CCCCN(C(=S)NC(=O)c1ccccc1)c1c(N)n(Cc2ccccc2)c(=O)[nH]c1=O,–,-12.7%,–,inactive
O=C(CNc1ccc(Br)cc1)c1ccccc1,1.32% (inactive),-10.1%,–,–
O=C(CCNC(=O)c1ccccc1Cl)Nc1nc2ccccc2s1,6.98% (inactive),9.97%,–,–
O=C(NC1CCS(=O)(=O)C1)c1cccc(Br)c1 (stereo unspecified),–,-19.9%,–,inactive
O=C(NCc1ccccc1F)c1cccc(S(=O)(=O)N2CCCCCC2)c1,-28% (inactive),6.02%,–,–
O=C(CSc1nnc(Cn2c(=O)sc3ccccc32)n1-c1ccccc1)N1CCCC1,4.03% (inactive),-5.75%,–,–
CCOC(=O)C1=C(CN2CCN(C(=O)c3ccco3)CC2)NC(=O)NC1c1ccc(OC(C)C)cc1 (stereo unspecified),–,-20.3%,18.4 µM (active),–

# Reference: PubChem BioAssay AID2685 (National Center for Advancing Translational Sciences (NCATS), 2010)
